# In PubChem BioAssay:
# Where “and” joins values, the source holds several entries; their conditions need not be identical. Equal values may be shown once. Results filed as inconclusive are left out. A structure can be active in one record and inactive in another. Calls of active or inactive are those of the source.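 The calls were made as follows, unless noted: active = compounds whose cell count with miR-34 switched on is under 0.7 times the count with it off; inactive = the rest.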
# Experiments:
# [1] = growth inhibition of DIPG cells – cell-based, MIPE4.0 library, CellTiter-Glo luminescence, qHTS (AID 1347066; cut-off not given, nearly all actives have AC50 up to about 30 µM;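 also: cells exposed to compound for 48 hours before readout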); conditions: SU-DIPG-VI viability, CellTiter-Glo ATP luminescence
# [2] = molecular target: NAD(+) hydrolase SARM1 (Homo sapiens) (UniProt Q6SZW1); assay: blocking NAD cleavage by SARM1 SAM-TIR – cell lysate, NAD-Glo luminescence (AID 1508614;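 active = compound whose remaining NAD level is above about 45 nM, limit read from the data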;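 also: higher remaining NAD means stronger inhibition of SARM1 NADase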); conditions: SAM-TIR HEK293T lysate NADase, at 1 µM, stronger effect = higher value
# [3] = molecular target: Mitogen-activated protein kinase 7 (Homo sapiens) (UniProt Q13164); assay: Gal4-ERK5 driven luciferase induction – cell-based, HTS, primary screen (AID 1508626;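 active = luciferase signal above three times the same-plate solvent-only control wells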;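 also: luciferase driven by Gal4-ERK5 fusion binding five Gal4 sites before minimal TATA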); conditions: HeLa Gal4-ERK5 transactivation, 18 h, at 5 µM, stronger effect = higher value
# [4] = viability loss with induced miR-34 in A549 – imaging, A549 dox-inducible miR-34, nuclei and caspase counts, primary screen (AID 1347080); conditions: A549 miR-34 inducible, Hoechst nuclei count, 48 h
# [5] = blockers of cellular phospholipid synthesis – cell-based, LOPAC library, screen 4, primary screen (AID 1347384; call rule not given here); conditions: animal cells, phospholipid biosynthesis inhibition screen; at 10 µM
# [6] = MELAS cybrid and Rieske KO viability enhancers – cell-based, MELAS cybrids, Rieske KO mouse fibroblasts, CellTiter-Glo, primary screen (AID 1508586;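 active = mean z-score across replicates of 1.96 or higher in either the MELAS or the Rieske mutant cell line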;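 also: z relative to plate mean and SD of compound and empty wells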); conditions: low glucose
# [7] = galactose survival enhancers in mitochondrial complex I cybrids – cell-based, galactose medium, ATP luminescence, primary screen (AID 1645843;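 active = z-score of at least 1.8 in each of two replicates, scored against plate mean and spread of sample wells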;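 also: positive z means more ATP and so rescue of galactose-driven cybrid death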); conditions: complex I mutant cybrid cells, 72 h, stronger effect = higher value
# [8] = JHH-DIPG-1 glioma cell viability, MIPE5.0 library, CellTiter-Glo luminescence, qHTS (AID 1347067; cut-off not given, nearly all actives have AC50 up to about 26 µM;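 also: cells exposed to compound for 48 hours before readout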); conditions: JHH-DIPG-1 glioma viability, CellTiter-Glo ATP luminescence
# [9] = compounds altering HSF1 focus formation in cells – imaging, Selleck Cancer Library (AID 1347162; in the data active = plate-normalised HSF1 focus index below about 0.46); conditions: human cells, HSF1 nuclear foci imaging, at 10 µM; SSMD: measured here: HSF1 foci SSMD mean; cell count: measured here: cell number; plate-normalised HSF1 focus index: stronger effect = lower value
# [10] = chitosan synthesis blockers in C. neoformans – flow cytometry, Cibacron Brilliant Red staining (AID 1347148; call rule not given here;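 also: compound exposure lasted three days at 37 degrees C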); conditions: Cryptococcus neoformans chitosan, stronger effect = lower value; at 10 µM unless noted
# [11] = growth inhibition of DIPG cells – cell-based, MIPE5.0 library, qHTS (AID 1347068; cut-off not given, nearly all actives have IC50 up to about 30 µM); conditions: SU-DIPG-XXV viability
# [12] = stronger effect = lower value, cell number ratio, induced over uninduced
# [13] = measured here: relative caspase fold change +Dox/-Dox
# [14] = measured here: total cells with miR-34 induction, stronger effect = lower value
# [15] = measured here: total cells without miR-34 induction
# [16] = MELAS cybrid survival, CellTiter-Glo 48 h, stronger effect = higher value
# [17] = Rieske KO mouse fibroblast survival, CellTiter-Glo 72 h
# Chain of Mitogen-activated protein kinase 7 (Homo sapiens) (Q13164 whole entry, looked up, the tested form may be a part): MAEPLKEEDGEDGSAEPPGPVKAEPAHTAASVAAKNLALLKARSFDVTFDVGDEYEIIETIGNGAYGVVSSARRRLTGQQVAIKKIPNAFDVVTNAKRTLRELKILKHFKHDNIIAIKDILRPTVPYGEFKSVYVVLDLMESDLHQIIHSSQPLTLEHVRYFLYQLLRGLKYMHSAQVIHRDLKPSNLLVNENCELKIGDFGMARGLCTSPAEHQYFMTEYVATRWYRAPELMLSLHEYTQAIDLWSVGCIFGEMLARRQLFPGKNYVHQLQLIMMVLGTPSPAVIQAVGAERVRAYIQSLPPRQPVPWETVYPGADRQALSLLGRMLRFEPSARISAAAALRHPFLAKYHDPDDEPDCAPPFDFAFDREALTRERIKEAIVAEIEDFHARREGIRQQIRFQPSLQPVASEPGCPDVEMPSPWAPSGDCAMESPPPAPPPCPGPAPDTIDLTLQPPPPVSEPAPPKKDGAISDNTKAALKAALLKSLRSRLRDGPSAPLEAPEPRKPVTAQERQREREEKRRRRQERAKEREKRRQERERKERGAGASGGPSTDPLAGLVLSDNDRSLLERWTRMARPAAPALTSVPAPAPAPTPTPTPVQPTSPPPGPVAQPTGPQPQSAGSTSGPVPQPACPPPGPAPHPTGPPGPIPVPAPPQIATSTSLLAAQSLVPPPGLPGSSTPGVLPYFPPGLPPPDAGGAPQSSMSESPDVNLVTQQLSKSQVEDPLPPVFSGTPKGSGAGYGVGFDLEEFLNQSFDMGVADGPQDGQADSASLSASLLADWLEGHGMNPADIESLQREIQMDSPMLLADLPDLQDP
# Chain of NAD(+) hydrolase SARM1 (Homo sapiens) (Q6SZW1 whole entry, looked up, the tested form may be a part): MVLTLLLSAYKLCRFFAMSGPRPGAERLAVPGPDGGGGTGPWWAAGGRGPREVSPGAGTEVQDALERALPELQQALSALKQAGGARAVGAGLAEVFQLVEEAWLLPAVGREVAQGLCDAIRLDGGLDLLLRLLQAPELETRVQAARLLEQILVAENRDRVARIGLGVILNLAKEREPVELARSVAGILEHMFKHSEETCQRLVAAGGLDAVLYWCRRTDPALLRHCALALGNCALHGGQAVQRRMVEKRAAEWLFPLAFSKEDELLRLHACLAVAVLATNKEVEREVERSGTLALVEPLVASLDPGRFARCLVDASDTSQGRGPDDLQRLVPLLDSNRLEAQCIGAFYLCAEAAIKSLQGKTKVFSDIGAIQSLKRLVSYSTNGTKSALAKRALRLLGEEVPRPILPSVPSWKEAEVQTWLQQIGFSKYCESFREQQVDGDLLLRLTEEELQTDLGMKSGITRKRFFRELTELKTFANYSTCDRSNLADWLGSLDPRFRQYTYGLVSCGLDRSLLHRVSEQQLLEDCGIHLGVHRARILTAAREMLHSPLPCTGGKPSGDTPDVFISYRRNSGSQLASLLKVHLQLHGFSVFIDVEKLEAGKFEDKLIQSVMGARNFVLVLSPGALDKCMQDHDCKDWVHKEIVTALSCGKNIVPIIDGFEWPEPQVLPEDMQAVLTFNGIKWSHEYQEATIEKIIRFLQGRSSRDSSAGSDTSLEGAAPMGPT
smiles,measurement,setting,value
CC1=C(C(=O)O)N2C(=O)[C@@H](NC(=O)[C@H](N)C3=CCC=CC3)[C@H]2SC1,outcome,[1],inactive
same,remaining NAD,[2],10 nM (inactive)
same,luciferase signal,[3],48 AU (inactive)
CC(=O)OCC1=C(C(=O)O)N2C(=O)[C@@H](NC(=O)Cc3cccs3)[C@H]2SC1,fold change,[4]; [12],1.04 (inactive) and 0.943 (inactive) and 0.907 (inactive)
same,fold change,[4]; [13],2.01 and 1.12 and 1.53
same,cell count,[4]; [14],10600 and 8990 and 11000
same,cell count,[4]; [15],10300 and 9530 and 12100
same,outcome,[5],inactive
same,z-score,[6]; [16],-0.988 (inactive)
same,z-score,[6]; [17],-1.16
same,remaining NAD,[2],10 nM (inactive)
same,luciferase signal,[3],52 AU (inactive)
same,z-score,[7],0.015 (inactive)
CN1Cc2c(N)cccc2C(c2ccccc2)C1 (centres undefined),fold change,[4]; [12],1.2 (inactive) and 0.943 (inactive) and 0.87 (inactive)
same,fold change,[4]; [13],1.05 and 0.932 and 4.35
same,cell count,[4]; [14],9850 and 8420 and 10600
same,cell count,[4]; [15],8240 and 8920 and 12100
same,outcome,[5],inactive
same,z-score,[6]; [16],0.549 (inactive)
same,z-score,[6]; [17],0.0395
same,remaining NAD,[2],17 nM (inactive)
same,luciferase signal,[3],88 AU (inactive)
same,z-score,[7],-0.015 (inactive)
Nc1nc(F)nc2c1ncn2[C@@H]1O[C@H](CO)[C@@H](O)[C@@H]1O,outcome,[8],inactive
same,fold change,[4]; [12],1.1 (inactive) and 1.04 (inactive)
same,fold change,[4]; [13],0.763 and 0.78
same,cell count,[4]; [14],2060 and 1630
same,cell count,[4]; [15],1870 and 1560
same,SSMD,[9],0.111
same,cell count,[9],6840
same,plate-normalised HSF1 focus index,[9],1.01 (inactive)
same,z-score,[6]; [16],4.36 (active)
same,z-score,[6]; [17],1.07
same,z-score,[7],0.045 (inactive) and -0.22 (inactive)
CC(=O)OC(C)C[N+](C)(C)C (centres undefined),fold change,[4]; [12],0.996 (inactive) and 0.9 (inactive) and 0.916 (inactive)
same,fold change,[4]; [13],1.55 and 1.24 and 1.41
same,cell count,[4]; [14],9370 and 9670 and 11300
same,cell count,[4]; [15],9400 and 10700 and 12300
same,outcome,[5],inactive
same,z-score,[6]; [16],-0.509 (inactive)
same,z-score,[6]; [17],0.138
same,remaining NAD,[2],10 nM (inactive)
same,luciferase signal,[3],104 AU (inactive)
same,z-score,[7],0.455 (inactive)
CCN(CC)CCNC(=O)c1cc(S(C)(=O)=O)ccc1OC,fold change,[4]; [12],0.998 (inactive) and 0.882 (inactive) and 0.896 (inactive)
same,fold change,[4]; [13],1.76 and 0.709 and 3.36
same,cell count,[4]; [14],9610 and 9280 and 12200
same,cell count,[4]; [15],9630 and 10500 and 13600
same,outcome,[5],inactive
same,z-score,[6]; [16],0.496 (inactive)
same,z-score,[6]; [17],-0.0746
same,remaining NAD,[2],10 nM (inactive)
same,luciferase signal,[3],80 AU (inactive)
same,z-score,[7],0.285 (inactive)
CCCc1c(OCCCCc2nn[nH]n2)ccc(C(C)=O)c1O,fold change,[4]; [12],0.952 (inactive) and 0.923 (inactive) and 1.01 (inactive)
same,fold change,[4]; [13],1 and 1.28 and 1.02
same,cell count,[4]; [14],9490 and 5900 and 5660
same,cell count,[4]; [15],9970 and 6400 and 5590
same,fold fluorescence,[10],4.57 (inactive)
same,z-score,[7],2.16 (active)
C[C@]12CC[C@@H]3c4ccc(O)cc4CC[C@H]3[C@@H]1CCC2=O,fold change,[4]; [12],0.96 (inactive) and 0.932 (inactive) and 0.881 (inactive)
same,fold change,[4]; [13],1.22 and 1.44 and 1.06
same,cell count,[4]; [14],9000 and 8450 and 7620
same,cell count,[4]; [15],9370 and 9060 and 8650
same,SSMD,[9],2.44
same,cell count,[9],6870
same,plate-normalised HSF1 focus index,[9],1.13 (inactive)
same,outcome,[5],inactive
same,z-score,[6]; [16],0.711 (inactive) and 0.373 (inactive)
same,z-score,[6]; [17],0.46 and -0.298
same,remaining NAD,[2],10 nM (inactive)
same,luciferase signal,[3],28 AU (inactive)
same,z-score,[7],-0.23 (inactive) and -0.335 (inactive)
CC(=O)N[C@@H](CS)C(=O)O,fold change,[4]; [12],1.05 (inactive) and 0.885 (inactive) and 0.922 (inactive)
same,fold change,[4]; [13],0.401 and 1.12 and 0.735
same,cell count,[4]; [14],10500 and 7510 and 10400
same,cell count,[4]; [15],9960 and 8480 and 11200
same,outcome,[5],inactive
same,z-score,[6]; [16],-0.217 (inactive) and 0.201 (inactive)
same,z-score,[6]; [17],0.862 and -0.824
same,remaining NAD,[2],10 nM (inactive)
same,luciferase signal,[3],40 AU (inactive)
same,z-score,[7],0.55 (inactive)
CCCCC(=O)O[C@]1(C(=O)CO)[C@@H](C)C[C@H]2[C@@H]3CCC4=CC(=O)C=C[C@]4(C)[C@@]3(F)[C@@H](O)C[C@@]21C,outcome,[8],inactive
same,outcome,[11],inactive
same,remaining NAD,[2],10 nM (inactive)
same,luciferase signal,[3],80 AU (inactive)
CCOC(=O)O[C@]1(C(=O)OCCl)CC[C@H]2[C@@H]3CCC4=CC(=O)C=C[C@]4(C)[C@H]3[C@@H](O)C[C@@]21C,outcome,[11],inactive
same,z-score,[6]; [16],0.475 (inactive)
same,z-score,[6]; [17],0.287
Cc1ccc(C(=O)Nc2ccc(S(=O)(=O)O)c3cc(S(=O)(=O)O)cc(S(=O)(=O)O)c23)cc1NC(=O)c1cccc(NC(=O)Nc2cccc(C(=O)Nc3cc(C(=O)Nc4ccc(S(=O)(=O)O)c5cc(S(=O)(=O)O)cc(S(=O)(=O)O)c45)ccc3C)c2)c1,outcome,[8],inactive
same,outcome,[11],inactive
same,cell count,[4]; [15],10200 and 13600 and 11000
same,outcome,[5],inactive
same,z-score,[6]; [16],0.0857 (inactive)
same,z-score,[6]; [17],-0.401
same,remaining NAD,[2],10 nM (inactive)
same,luciferase signal,[3],48 AU (inactive)
same,z-score,[7],4.14 (active) and 1.81 (inactive) and 0.955 (inactive)
CN(C)[C@@H]1C(=O)C(C(N)=O)=C(O)[C@@]2(O)C(=O)C3=C(O)c4c(O)ccc(Cl)c4[C@@H](O)[C@H]3C[C@@H]12,fold change,[4]; [12],1 (inactive) and 0.852 (inactive) and 0.887 (inactive)
same,fold change,[4]; [13],0.853 and 1.42 and 3.05
same,cell count,[4]; [14],2520 and 7990 and 10000
same,cell count,[4]; [15],2520 and 9380 and 11300
same,outcome,[5],inactive
same,z-score,[6]; [16],0.25 (inactive)
same,z-score,[6]; [17],-1.49
same,remaining NAD,[2],10 nM (inactive)
same,luciferase signal,[3],36 AU (inactive)
same,z-score,[7],2.89 (active)
